Source: PubChem BioAssay
IL1B secr inh: blocks inflammasome-driven IL-1 beta release; THP-1 LPS/ATP IL-1B secretion, AlphaLISA, 16 h; active compounds read low; activity change, % at 57.5 µM; 4.7% of 360,000 active; AID 743279; in the data active means activity change below about -50%; inconclusive means mostly about -30% to -49%
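Secreted IL-1B measured by AlphaLISA bead assay after 16 h compound exposure of THP-1 cells; compounds (final up to 57.5 uM) added 1 h before LPS (250 ng/mL) and ATP (1.25 mM) stimulation; lower signal means less secretion.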
HT1080-NT tox: kills 2HG-producing HT-1080-NT fibrosarcoma cells; HT-1080-NT fibrosarcoma viability, CellTiter-Glo ATP luminescence, 48 h; Potency, µM (series often up to 46.1 µM), actives largely listed as cytotoxic; 1.6% of 360,000 active;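 further: NT is the 2HG producing partner of a matched IDH1 knockdown line; nearly all actives have a fitted effect of over 55% in size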
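750 cells/well, RPMI + 5% FBS; 2 h settle, compound pin-transfer, 48 h at 37 degrees C. CellTiter-Glo 10 min RT, luminescence. Normalized to DMSO and media-only wells.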
KB-3-1 cytotox: KB-3-1 parental cell cytotoxicity; 1.4% of 400,000 active; AID 1347075; Potency, µM (highest dose often 46.1 µM), most hits filed as cytotoxic; KB-3-1 viability, CellTiter-Glo ATP luminescence, 72 h; further: nearly all actives have a fitted effect of over 60% in size
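Parental KB-3-1 adenocarcinoma cells in phenol-red-free DMEM with 10% FBS were pin-treated with compounds at several concentrations, incubated 72 h at 37 °C, and viability read by CellTiter-Glo luminescence; concentration-effect curves were fitted after normalization.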
KB-V1 MDR tox: KB-V1 MDR subline cytotoxicity; 3.4% of 400,000 active; Potency, µM (top dose mostly 46.1 µM), actives largely listed as cytotoxic; KB-V1 MDR cells viability, CellTiter-Glo, 72 h; further: nearly all actives have a fitted effect of over 60% in size
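Cells of the MDR subline KB-V1 are plated, dosed with compound at multiple concentrations, and incubated 72 h at 37 degrees C; CellTiter-Glo is then added and luminescence read after 10 min.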
HT1080 IDH1KD tx: HT-1080 IDH1 knockdown cell toxicity (counter line). HT-1080 IDH1 knockdown viability, ATP luminescence, 48 h. Potency, µM (top dose mostly 46.1 µM), most hits filed as cytotoxic. 2% of 360,000 active
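IDH1KD HT-1080 cells, 750/well, RPMI + 5% FBS; compound pinned after 2 h settling; 48 h, 37 °C; CellTiter-Glo luminescence; % activity normalised to DMSO and no-cell wells; curves fitted, classed by r2 and efficacy.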
Each line names hits and unclear results; the compound was inactive in the other large screens. An excerpt weighted towards active compounds, which were near 8.8% of everything screened. Unless noted, the call rests on the fitted dose curve; in most records, active means well fitted curve in the direction sought with a large enough effect; inconclusive means small, poorly fitted or top-dose-only effect, or another doubt; inactive means no such curve, though single readings can be large; an effect the other way counts as inactive or inconclusive.

Oc1ccccc1N1CCN(C(=S)NCCc2ccccc2)CC1	KB-3-1 cytotox inconclusive, KB-V1 MDR tox 14.6µM
COc1ccccc1N1CCN(S(=O)(=O)CCNC(=O)c2cc(OC)c(OC)c(OC)c2)CC1	HT1080-NT tox inconclusive, KB-3-1 cytotox 6.5µM, HT1080 IDH1KD tx inconclusive
Clc1cccc(-c2ccc(C3Nc4cccc5cccc(c45)N3)o2)c1	KB-3-1 cytotox inconclusive (no result: IL1B secr inh, HT1080-NT tox, HT1080 IDH1KD tx)
Cc1ccc(S(=O)(=O)N2CCN(c3nc(-c4cccs4)nc4cccnc34)CC2)cc1	none (no result: IL1B secr inh, HT1080-NT tox, HT1080 IDH1KD tx)
CC1CCc2nc3ccc(S(=O)(=O)N4CCC(C(=O)NC(C)c5ccccc5)CC4)cc3c(C(=O)O)c2C1 (configuration not stated)	KB-V1 MDR tox inconclusive
COc1ccc(CN2CCN(C(=O)c3ccc(S(=O)(=O)N4CCCCCC4)cc3)CC2)cc1	IL1B secr inh inconclusive, HT1080-NT tox 16µM, KB-3-1 cytotox 8.2µM, KB-V1 MDR tox 2.3µM
Cc1cc2nc(N=C(N)N)nc(C)c2cc1C	IL1B secr inh -78.4
CCCCCCN1CC(=O)N2Cc3[nH]c4ccccc4c3C[C@H]2C1=O	IL1B secr inh -58.4
COc1cccc(NC(=O)c2cc(Cl)nnc2Cl)c1	IL1B secr inh -92, HT1080-NT tox 12µM, KB-3-1 cytotox inconclusive, HT1080 IDH1KD tx inconclusive
COc1ccc(-n2c(SCC(=O)C(C)(C)C)nc3c(sc(=S)n3-c3ccccc3)c2=O)c(OC)c1	none
CCNC(=S)N/N=C/c1cc(Br)cc(Br)c1OC	HT1080-NT tox 4.5µM, HT1080 IDH1KD tx 4µM
Cc1ccc(CN2CCN(Cc3cnc(N4CCOCC4)s3)CC2CCO)cc1 (configuration not stated)	none
CC(C)COc1ccc(C(=O)N(CC(=O)Nc2ccccc2C(F)(F)F)Cc2ccco2)cc1	IL1B secr inh -72.1, HT1080-NT tox inconclusive, KB-V1 MDR tox inconclusive
CCOC(=O)Nc1ccc2c(c1)N(C(=O)CN(C)C)c1ccccc1CC2	none
CC(=O)C1=C(C)NC(SCC(=O)c2ccc(Cl)cc2Cl)=C(C#N)C1c1ccco1 (configuration not stated)	IL1B secr inh -54, HT1080-NT tox inconclusive, HT1080 IDH1KD tx inconclusive
CC(C)(C)NC(=O)C(c1ccco1)N(C(=O)Cn1nnc(-c2ccc(F)cc2)n1)c1ccccc1 (configuration not stated)	KB-3-1 cytotox inconclusive, KB-V1 MDR tox 3.66µM
COc1ccc2c(C(=O)c3ccc(Cl)cc3)n(CCCC(N)=O)[n+]([O-])c2c1	none
O=C(Cc1cccs1)N1CCN=C1SCc1ccc(Br)cc1	IL1B secr inh -102, KB-V1 MDR tox inconclusive
Cc1nc2ccc(NS(=O)(=O)c3ccc(Br)cc3)cc2s1	KB-3-1 cytotox 23µM
Cn1ncc2c(N3CCN(c4ccc(Cl)c(Cl)c4)CC3)ncnc21	IL1B secr inh -60, HT1080-NT tox inconclusive, KB-V1 MDR tox 2.3µM, HT1080 IDH1KD tx inconclusive
CCc1c(C2CC2)ncn1Cc1cccc(-c2ccccc2)c1	IL1B secr inh -60, HT1080-NT tox 21µM, KB-3-1 cytotox 15µM, HT1080 IDH1KD tx 16µM
O=C(CSc1nccc(=O)[nH]1)NC1CCCCCCC1	none
COc1ccc(C(CNC(=O)c2cccc(S(=O)(=O)Nc3ccc(C)cc3)c2)N2CCOCC2)cc1 (configuration not stated)	KB-3-1 cytotox inconclusive, KB-V1 MDR tox inconclusive
Cc1cc(N2CCOCC2)nc(N2CCOCC2)c1C#N	KB-3-1 cytotox inconclusive, KB-V1 MDR tox 7.3µM
Cc1ccc(S(=O)(=O)N2CCCCC2)cc1NC(=O)CSc1ncnc2ccccc12	IL1B secr inh -97, KB-V1 MDR tox 16µM
Cc1cc(S(=O)(=O)Nc2ccc(C(=O)NCc3cccnc3)cc2)ccc1F	none
CN1C(=O)C2C3c4ccccc4C(c4ccccc43)[C@@H]2C1=O (some centres not stated)	none
C=CCn1nc(C(=O)Nc2ccc(OC)cc2)cc1-c1sc(NC(=O)c2ccccc2)nc1C	none
Cc1cc(C)cc(NC(=S)N2CC(C)OC(C)C2)c1 (configuration not stated)	none
CC1=C(C(=O)OC2CCCC2)C(c2ccc(C)o2)C2=C(CC(c3cccs3)CC2=O)N1 (configuration not stated)	HT1080-NT tox inconclusive, KB-V1 MDR tox 21µM, HT1080 IDH1KD tx inconclusive
COc1cc(OC)cc(C(=O)NNC(=S)Nc2ccc(S(N)(=O)=O)cc2)c1	HT1080-NT tox inconclusive, HT1080 IDH1KD tx inconclusive
Cc1ncc(CO)n1Cc1ccc(Cl)cc1	none
CCCOc1ccc(C(=O)Nc2cc3c(cc2N2CCOCC2)n(C)c(=O)n3C)cc1	KB-V1 MDR tox inconclusive (no result: IL1B secr inh, HT1080-NT tox, HT1080 IDH1KD tx)
Cc1cccc(C)c1NC(=O)C1C(c2ccc3c(c2)OCO3)=Nc2ccccc2N1C(=O)c1ccccn1 (configuration not stated)	KB-3-1 cytotox inconclusive, KB-V1 MDR tox inconclusive
Cc1ccc(-c2csc(=S)n2CC(=O)OCC(=O)NCc2ccco2)cc1	KB-V1 MDR tox inconclusive
